# High-throughput results as filed in PubChem BioAssay.
# Luc counter: Counterscreen for Luciferase (Kinase-Glo TM) Inhibition; Luciferin 4-monooxygenase (Photuris pensylvanica), Q27757; Kinase-Glo luciferase, ATP luminescence, 8 min; Potency, µM (highest dose often 38.3 µM), inactives show at the highest dose activity change, negative = inhibition, actives largely listed as inhibitors; 200,000 compounds, 0.28% hits; AID 1379, 2008; further: potency means the concentration at half of the fitted maximal effect; on the % scale 0 is the no-effect control and ±100 the full control effect; nearly all actives have a fitted effect of over 60% in size
#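 Light output from Kinase-Glo luciferase with luciferin and 10 uM ATP in 50 mM imidazole pH 7.2, KCl, MgCl2, Tween 20, BSA; compound pin-delivered, 8-min ambient incubation, then luminescence read.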
# RXFP1 agonist: qHTS Assay for Agonists of the Relaxin Receptor RXFP1 | 370,000 compounds, 0.3% hits | Relaxin receptor 1 (Homo sapiens), Q9HBX9 | HEK293T-RXFP1 cAMP TR-FRET, 30 min; response scale: percent of porcine relaxin response, buffer zero | Potency, µM (titrated, usually from 57.5 µM), for the others: at the top dose activation, hits mostly activators | AID 2676, 2010; further: potency means the concentration at half of the fitted maximal effect; on the % scale 0 is the no-effect control and ±100 the full control effect; nearly all actives have a fitted effect of over 60% in size
# Target sequence (Q9HBX9 whole entry, looked up): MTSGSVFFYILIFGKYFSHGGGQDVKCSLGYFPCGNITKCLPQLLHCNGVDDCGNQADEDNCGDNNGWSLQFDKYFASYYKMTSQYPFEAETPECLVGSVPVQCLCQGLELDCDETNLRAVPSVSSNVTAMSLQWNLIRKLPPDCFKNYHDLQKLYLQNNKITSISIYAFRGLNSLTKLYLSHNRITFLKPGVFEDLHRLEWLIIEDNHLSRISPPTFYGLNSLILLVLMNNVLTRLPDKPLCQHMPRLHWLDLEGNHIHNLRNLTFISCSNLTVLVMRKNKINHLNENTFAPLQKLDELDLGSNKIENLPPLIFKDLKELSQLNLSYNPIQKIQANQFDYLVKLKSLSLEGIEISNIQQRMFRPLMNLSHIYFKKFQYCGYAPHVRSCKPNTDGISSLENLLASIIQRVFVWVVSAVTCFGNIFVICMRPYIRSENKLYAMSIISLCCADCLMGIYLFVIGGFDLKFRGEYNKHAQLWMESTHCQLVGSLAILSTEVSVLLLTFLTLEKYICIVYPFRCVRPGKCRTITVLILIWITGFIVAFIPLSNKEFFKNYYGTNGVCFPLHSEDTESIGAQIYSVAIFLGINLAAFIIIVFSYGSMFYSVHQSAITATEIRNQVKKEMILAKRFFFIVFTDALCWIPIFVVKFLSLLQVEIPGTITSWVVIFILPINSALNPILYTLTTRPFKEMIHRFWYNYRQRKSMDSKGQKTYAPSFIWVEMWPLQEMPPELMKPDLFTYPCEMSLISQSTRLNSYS
#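 cAMP rise read by TR-FRET after 30 min, 37C compound exposure (up to 58 uM) in RXFP1-transfected HEK293 cells with Ro 20174 present. EC50 from Hill-equation fits, with 29 nM porcine relaxin as 100% and buffer as basal.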
# gsp agonist: qHTS for Agonist of gsp, the Etiologic Mutation Responsible for Fibrous Dysplasia/McCune-Albright Syndrome: qHTS; Potency, µM (series often up to 76.9 µM), without a hit: at the top dose activation (cAMP increase), usual class: activators; gsp mutant cells, cAMP HTRF, 30 min; 340,000 compounds, 0.13% hits; active means well fitted activation curve with a large enough effect; inconclusive means small, poorly fitted or top-dose-only effect, or another doubt; inactive means no such curve, though single readings can be large or run the other way; cell line not stated here;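 further: phosphodiesterase inhibitor Ro 20-1724 added with compounds to block cAMP breakdown; potency means the concentration at half of the fitted maximal effect; nearly all actives have a fitted effect of over 60% in size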
#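 Cells stably selected in G418 were plated at 2000/well, grown 16-24 hr, then given compounds in DMSO with the PDE inhibitor […] (300 uM solution added) for 30 min at 37C; cAMP was read by HTRF.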
# gsp antagonist: qHTS for Antagonists of gsp, the Etiologic Mutation Responsible for Fibrous Dysplasia/McCune-Albright Syndrome: qHTS | 340,000 compounds, 0.4% hits | Potency, µM (doses to about 76.9 µM), inactives show at the top dose activity change, negative = inhibition, actives largely listed as inhibitors | gsp-mutant cells, cAMP HTRF, 30 min; calls by dose curve; cell line not stated here;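 further: intracellular cAMP measured with PDE inhibitor Ro 20-1724 present during compound exposure; potency means the concentration at half of the fitted maximal effect; on the % scale 0 is the no-effect control and ±100 the full control effect; nearly all actives have a fitted effect of over 65% in size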
#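 G418-selected cells were plated in DMEM/10% FBS for 16-24 h at 37C, then treated with compounds plus the PDE inhibitor […] (300 uM solution added) for 30 min at 37C. Intracellular cAMP was measured by HTRF after 30 min lysis at room temperature.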
# RXFP1 antag: qHTS Assay for Antagonists of the Relaxin Receptor RXFP1; HEK293-RXFP1, relaxin-stimulated cAMP HTRF, 30 min; hits give low values; Relaxin receptor 1 (Homo sapiens), Q9HBX9; 350,000 compounds, 0.59% hits; activity change, negative = inhibition, % at 57.5 µM;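 active means activity change of -60% or lower, but not beyond a set lower limit; inconclusive means change between -60% and -40%, or beyond the set limit; inactive means change above -40%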; further: on the % scale 0 is the no-effect control and ±100 the full control effect
# miR-21 act: qHTS Assay for Modulators of miRNAs and/orActivators of miR-21 | HeLa miR-21 FLuc reporter, luciferase, 48 h | Potency, µM (top dose mostly 38.3 µM), for inactives: top-dose activity change, positive = activation, hits mostly activators | 340,000 tested, under 10 active | AID 2288, 2010;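 further: % of control where 0% means no effect; miR-21 action dims this reporter so a rising signal means less miR-21 action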
#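 Using DMEM plus 10% FBS, HeLa miR-21-FLuc cells are incubated with test compounds (final up to about 40uM) for 48 hours; firefly luciferase signal is then imaged following reagent-mediated lysis.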
# * marks the source's active call; other numbers are inactive results; ? = inconclusive; / = no result shown; [ ] = another dose, or the depositor's remark. Compounds with a hit are over-represented: about 1% of the library has one in this group of screens. Unless noted, the call rests on the fitted dose curve; in most records, active means well fitted curve in the direction sought with a large enough effect; inconclusive means small, poorly fitted or top-dose-only effect, or another doubt; inactive means no such curve, though single readings can be large; an effect the other way counts as inactive or inconclusive.
SMILES,Luc counter,RXFP1 agonist,gsp agonist,gsp antagonist,RXFP1 antag,miR-21 act
CCOC(=O)CCCCC(=O)c1[nH]c(=O)[nH]c1CSc1nc(C)cc(C)n1,-5.0%,5.4%,?,0.6%,-2.1,-3.8%
c1ccc(OCCOCCN2CCN(C(c3ccccc3)c3ccccc3)CC2)cc1,2.3%,-1.3%,14.5%,1.8%,-26.3,17.1%
Cc1nc2ccccn2c1C(=O)NNC(=S)Nc1ccccc1,/,5.8%,-2.9%,-6.8%,-89.4*,-23.1%
COc1ccc(NC(=O)NC(C)c2c(-n3cccc3)sc3c2CCN(C)C3)c(OC)c1 (stereo not drawn),/,0.5%,/,/,-8.0,-0.6%
O=c1c2ccccc2[nH]c(=S)n1CCN1CCc2ccccc2C1,/,0.3%,16.0%[15.4 µM],-11.1%,-75.3*,5.9%
Cc1ccccc1Oc1nnc(-c2cccs2)c2ccccc12,/,1.7%,7.8%[15.4 µM],25.1µM*,?,-14.1%
CCCOC(=O)CSC1=C(C#N)C(c2ccccc2OCC)C(C#N)C(=O)N1 (stereo not drawn),2.1%,3.7%,-10.9%,-25.8%,9.8,-12.2%
CCCn1nc([N+](=O)[O-])c(C(C#N)c2nc3ccccc3o2)c(Cl)c1=O (stereo not drawn),-8.5%,-2.4%,-43.1%,?,-16.5,11.8%
COc1ccc(NC(=O)c2cc(C3CC3)nc3c2c(C)nn3-c2ccccc2)cc1OC,/,5.6%,/,/,8.7,-2.2%
COc1ccc(C(=O)NCC(C)(c2ccccc2)c2ccccc2)cc1S(=O)(=O)N1CCOCC1,/,/,31.6%,35.5µM*,-7.8,/
CN(C)c1ccc(/C=C/c2nc3ccccc3s2)cc1,11.2µM*,2.7%,20.7%,5.2%,-8.7,17.1%
O=C(CCCn1c(=O)c2cccn2c2ccccc21)NCCc1ccc(Cl)cc1,/,-0.5%,/,/,-71.1*,-86.2%
N/C(=N\OC(=O)c1ccccc1Cl)c1ccccn1,11.2µM*,-0.9%,-0.2%,1.8%,-4.5,16.2%
O=[N+]([O-])c1cc([N+](=O)[O-])c2oc(-c3ccccc3)c(Br)c2c1O,/,0.9%,17.1%,-26.9%,-113.0*,22.0%
CN1/C(=C/C(=O)c2ccc(Cl)cc2)Sc2cc3c(cc21)OCO3,0.6%,3.0%,-76.5%,31.6µM*,-19.2,-51.4%
Cc1ccc2ncc(C(=O)N3CCN(c4ccccc4F)CC3)c(=O)n2c1,/,18.0%,/,/,-1.7,-5.7%
COc1ccc(CNC(=O)c2cnn3c(C)c(Cc4ccc(F)cc4)c(C)nc23)cc1,/,-0.2%,/,/,-9.8,1.1%
Oc1c(C=Nc2ccccc2)sc2ccccc12,1.7%,4.0%,4.8%,-24.9%,-70.4*,-4.6%
Cc1cc(C)n(-c2nc(NCCN(C)C)c3c4c(sc3n2)COC(C)(C)C4)n1,/,-3.7%,2.1%,16.1%,-71.5*,2.3%
CSc1nnc(NC(=O)c2nc(S(=O)(=O)Cc3ccccc3)ncc2Cl)s1,/,-0.2%,-10.2%[15.4 µM],31.6µM*,-62.7*,?
CC(=O)Nc1cc(C(=O)N2CCCC2)ccc1S(=O)(=O)c1ccc(C)cc1,-1.5%,0.7%,-34.3%,-0.8%,-23.7,-5.1%
O=C(c1cccc(NS(=O)(=O)c2ccccc2)c1)N1CCCC1,/,1.5%,-32.3%,0.9%,0.0,-1.2%
COc1cc(/C=C2/CCCC(C(=O)C(F)(F)F)=C2O)ccc1O,/,-4.0%,-7.1%[15.4 µM],-3.9%,-3.3,-6.0%
O=[N+]([O-])c1ccc(O)c(Nc2ncnc3ccccc23)c1,-1.8%,3.7%,?,-6.2%,0.4,-15.9%
Cc1cccc(NC(=O)c2onc3c2CCCC3)n1,4.47µM*,2.7%,1.3%,3.8%,/,7.4%
SMILES,Luc counter,RXFP1 agonist,gsp agonist,gsp antagonist,RXFP1 antag,miR-21 act
Cc1cc(/C=C2\SC(=S)NC2=O)c(C)n1-c1ccc(O)cc1,/,-2.0%,-2.1%,31.6µM*,?,-34.2%
Cc1ccc2cccc(NC(=O)c3ccc(-c4cccc(Cl)c4Cl)o3)c2n1,/,-3.3%,/,/,/,-0.8%
CN(c1ccccc1)S(=O)(=O)c1cccc(NC(=O)c2cccc(C#N)c2)c1,/,-0.9%,16.5%,-27.7%,-10.0,/
c1ccc(C2=NNC(=NC3CC3)SC2)cc1,4.47µM*,3.5%,-26.9%,-2.9%,-6.2,24.6%
CCCc1ccc(OCc2ccc(C(=O)N3CCN(c4ccccn4)CC3)o2)c(OC)c1,-1.3%,-0.2%,-55.3%,?,-62.6*,12.2%
O=C(/C=C/c1ccccc1)/C=C/c1ccccc1,-4.2%,6.1%,0.3%,19.7%,-66.9*,?
O=c1c2ccsc2ncn1Cc1cccc(C(F)(F)F)c1,-2.7%,2.7%,12.6µM*,-1.8%,16.3,-6.5%
Cc1cc(O)c(C(C)C)cc1NC(=S)Nc1cc(C(C)C)c(O)cc1C,/,/,-1.4%,28.2µM*,-15.4,/
Cc1ccc(C)c(N2CCN(C(=O)c3cccc(-n4c(C)nc5cccnc54)c3)CC2)c1,/,0.9%,/,/,-69.7*,?
CCNC(=S)N/N=C/c1sc(N2CCCCC2)nc1-c1cccs1,11.2µM*,2.8%,5.4%[15.4 µM],-4.5%,-26.8,-24.7%
Cc1cc2c(s1)c(C#N)c(C(=O)NCc1ccccc1F)n2C,/,5.7%,/,/,/,/
O=C(CSc1nnc(Cn2nnc3ccccc32)o1)N(Cc1ccc(F)cc1)c1ccccc1,-0.1%,-0.8%,7.1%,?,-15.6,19.3%
O=C(N/N=C/c1cccc2ccccc12)c1ccncc1,/,-1.3%,0.2%,-9.0%,-11.1,1.5%
O=C(CCn1c(=S)[nH]c2cc3c(cc2c1=O)OCO3)NCc1ccccc1Cl,/,?,23.4%,19.4%,-69.8*,-1.6%
O=C(NCCNC(=O)c1ccccc1O)c1ccccc1O,/,-2.4%,-21.1%,-6.9%,-3.6,-4.1%
COc1ccc(C(=O)O)cc1NC(=S)NC(=O)C(c1ccccc1)c1ccccc1,/,3.3%,-27.5%,5.8%,-116.2*,1.8%
[O-][n+]1cccc(/C(Cl)=N/OC[C@@H](O)CN2CCCCC2)c1,/,/,/,/,-9.1,/
Nc1ccc(Br)c2cccnc12,-1.7%,2.2%,-12.0%[15.4 µM],-15.6%,-64.9*,-11.2%
CN(C)S(=O)(=O)c1ccc(C(=O)NCCSc2c(-c3ccc(Br)cc3)[nH]c3ccccc23)cc1,/,0.9%,/,/,-16.7,?
O=C(/C=C/c1ccc(O)c(O)c1)O[C@@H]1C[C@@](OC(=O)/C=C/c2ccc(O)c(O)c2)(C(=O)O)C[C@@H](O)[C@@H]1O,/,/,/,/,-7.0,/
COc1cccc(CNC(=O)C2CCCN(S(=O)(=O)c3ccc4c(ccn4C)c3)C2)c1OC (stereo not drawn),/,3.4%,/,/,-13.1,8.6%
O=C(NCc1ccccc1)C(=O)Nc1c2c(nn1-c1ccc(F)cc1)CSC2,/,-0.2%,/,/,-78.7*,-10.5%
